For 12 compounds, growth results are on record in PubChem BioAssay (NCI).

Assay in all cases: NCI-60 one-dose screen, 48 h (100 = growth as untreated, 0 = no growth, -100 = all killed)
Common to all, as to settings: 10 µM unless noted

The subject of assay [1] is EKVX NSCLC.
The subject of assay [2] is SN12C renal.
The test system of assay [3] is UO-31 renal.
Assay [4] relates to TK-10 renal.
The test system of assay [5] is ACHN renal.
Assay [6] deals with A498 renal.
In assay [7] the test system is CCRF-CEM leukemia.
Assay [8] deals with OVCAR-8 ovarian.
Assay [9] has as its system OVCAR-5 ovarian.
The subject of assay [10] is OVCAR-4 ovarian.
Assay [11] has as its system SK-OV-3 ovarian.
Assay [12] has as its system OVCAR-3 ovarian.
Assay [13] has as its system HS 578T breast.
The subject of assay [14] is NCI/ADR-RES ovarian.
Assay [15] has as its system CAKI-1 renal.
The test system of assay [16] is SR leukemia.
The subject of assay [17] is RPMI-8226 leukemia.
In assay [18] the test system is IGROV1 ovarian.
Assay [19] deals with MOLT-4 leukemia.

Structures are written as SMILES. The panel holds about 83,000 compounds, 20% with a hit somewhere; the sample as a whole holds those more often.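 Compound tested at a single concentration for 48 hours in 96-well plates; a percent growth value below 10 was scored as active.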 Values without a mark were called inactive. Activity calls are given as the source filed them.

Turning to `C(=C\c1ccncc1)/c1ccncc1`, the growth in [1] is 105%; in assay [2], 101%; in assay [3], 84.7%; in assay [4] it was 102%; in [5] it was 98.9%; in [6], 120%. Moreover, the growth in [7] is 101%; in [8], 121%; in [9], 114%; in [10], 92.4%; in [11], 120%; in assay [12] it was 169%. The growth is 114% in assay [13] and 98% in [14].

As for `C=CC(C)C(C)(C)O` (configuration not stated), the growth is 105% in [1]; 109% in assay [2]; 87.2% in assay [3]; 104% in assay [4]; 106% in assay [5]; 94.5% in [15]. Besides, the growth in assay [6] is 91.4%; in assay [16] it was 97.6%; in [17], 109%; in [8], 108%; in assay [9], 98.7%; in [10], 113%. Also, the growth in [11] was 106%; in assay [18], 102%; in [12], 102%; in assay [13] it was 96.3%; in assay [14], 98.3%.

`c1ccc2[nH]c(Cc3nc4ccccc4[nH]3)nc2c1`: the growth in [1] is 104%; in assay [2], 107%; in [3], 95.3%; in [4] it was 122%; in [5] it was 96.2%; in [6], 98.5%. The growth was 27.9% in assay [7]; 110% in [19]; 100% in assay [16]; 71.9% in [17]; 112% in [8]; 92% in assay [9]. For the same compound, the growth in assay [10] is 96.5%; in [11], 126%; in assay [18], 92.2%; in [12] it was 122%; in assay [14], 110%.

As for `N#CC1(O)CCCCC1`, the growth in [1] was 101%; in assay [2], 110%; in assay [3], 85.6%; in assay [4], 102%; in assay [5] it was 106%; in [15], 92.5%. For the same compound, the growth in assay [6] is 87.9%; in assay [19], 102%; in assay [16] it was 91.6%; in assay [17], 105%; in assay [8], 94.3%; in assay [9], 98.2%. For the same compound, the growth in assay [10] was 126%; in assay [11] it was 93.6%; in assay [18] it was 101%; in assay [12], 104%; in assay [14] it was 94%.

Take `CN(C)c1ncnc2c1cnn2C`: the growth in assay [1] is 102%; in [2] it was 97.2%; in [3], 90.6%; in assay [4] it was 108%; in assay [5] it was 110%; in assay [15] it was 100%. Moreover, the growth in [6] is 112%; in assay [7] it was 87.4%; in assay [19], 117%; in assay [16], 109%; in assay [17], 89%; in assay [8], 94.7%. In addition, the growth in assay [9] was 97.5%; in [10], 102%; in assay [12], 104%; in assay [13], 99.1%; in [14], 99.9%.

In the case of `O=C(OC1CCCC1)c1ccccc1Cl`, the growth in assay [1] is 111%; in assay [2], 108%; in assay [3], 93.2%; in [4], 100%; in assay [5], 104%; in assay [6], 86.6%. The growth is 107% in assay [7]; 110% in [19]; 104% in assay [16]; 102% in assay [17]; 111% in [8]; 96.2% in assay [9]. The growth in assay [10] is 107%; in [11], 108%; in assay [18] it was 106%; in [12], 112%; in assay [13], 91.7%; in assay [14] it was 108%.

Consider `CCCc1cccc(CCC)c1NC(=O)Nc1cc(Cl)cc(Cl)c1`, for which the growth is 109% in [1]; 91% in [2]; 69.7% in assay [3]; 106% in assay [4]; 101% in assay [5]; 95.9% in [6]. The growth in [7] is 91.6%; in [19] it was 101%; in [16], 108%; in assay [17] it was 96.7%; in [8] it was 101%; in [9], 104%. Further, the growth in assay [10] is 95.3%; in [18], 108%; in [12], 103%; in [13], 98.2%; in assay [14], 110%.

Take `COc1cc(CC#N)c([N+](=O)[O-])cc1OC`: the growth is 111% in assay [1]; 104% in assay [2]; 96% in assay [3]; 101% in [4]; 102% in assay [15]; 107% in assay [6]. Further, the growth in [7] is 103%; in [19] it was 94.6%; in assay [16] it was 91.2%; in [17], 109%; in [8], 98.2%; in assay [9], 111%. The growth in [10] is 128%; in [11], 111%; in assay [18] it was 95.6%; in assay [12] it was 109%; in assay [13], 117%; in assay [14] it was 105%.

With `NC(=S)c1c(N)n(C2OC(CO)C(O)C2O)c2ncnc(N)c12` (configuration not stated), the growth in assay [1] was -27.4% (active); in assay [2], 15%; in assay [3] it was -40% (active); in [4], -4.54% (active); in assay [5], 11.3%; in assay [6], -55.6% (active). Further, the growth in assay [7] is -48.9% (active); in assay [8], -10.3% (active); in [9], 3.64% (active); in [10], 14.5%; in assay [11], 5.93% (active); in assay [18], -61.2% (active). Moreover, the growth in assay [12] was -54.1% (active); in [13], -20.1% (active); in assay [14], -1.77% (active).

Take `Cc1cc(CO)c(O)c(CO)c1`: the growth in assay [1] was 106%; in [2] it was 111%; in assay [3] it was 90.9%; in assay [4] it was 97.1%; in assay [5], 103%; in assay [6] it was 95.5%. Besides, the growth was 21.4% in assay [19]; 77.8% in [16]; 91% in assay [17]; 105% in assay [8]; 101% in assay [9]; 122% in [10]. In addition, the growth in assay [11] is 106%; in assay [18] it was 108%; in [12], 113%; in assay [14], 96.1%.

Turning to `O=Cc1ccc(Cl)c(Cl)c1`, the growth in assay [1] is 109%; in [2], 110%; in [3], 80.1%; in assay [4] it was 98%; in assay [5] it was 103%; in assay [15] it was 111%. Further, the growth in assay [6] is 83.3%; in assay [7], 97.8%; in assay [19] it was 106%; in [16], 98%; in [17], 105%; in assay [8], 101%. Moreover, the growth in assay [9] was 99.8%; in [10], 95.8%; in [11], 112%; in assay [18], 83.7%; in assay [12], 116%; in assay [14], 95.4%.

In the case of `Nc1nc2nnc(-c3ccccc3)c(-c3ccccc3)n2n1`, the growth was 92.8% in assay [1]; 94.7% in assay [2]; 106% in assay [3]; 121% in [4]; 98.1% in assay [5]; 96.2% in assay [15]. Also, the growth in assay [6] is 87.4%; in [7] it was 102%; in assay [19], 103%; in assay [17], 50.7%; in [8], 101%; in [9] it was 86.3%. The growth in assay [10] was 101%; in assay [11] it was 102%; in [18], 127%; in assay [12] it was 185%; in assay [13] it was 88.9%; in [14] it was 97.2%.
